# Screens from PubChem BioAssay.
# In the library only some 1.5% were active in any assay of this set; here they are far more common.
# CendR NRP1 mod: modulators of CendR peptide binding to human neuropilin-1. O14786. FAM-RPARPAR peptide binding to NRP-1, fluorescence polarization. inhibition, % at 25 µM. hit rate 0.85% among 360,000. AID 602438;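 active means inhibition or corrected inhibition above about 18%, plus a signal ratio from 0.5 to 1.5, limit read from the data, passing the limit was not always enough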
# RAD54 branch: blocks human RAD54 Holliday junction branch migration | inhibition, % at 10.4 µM | FAM/BHQ fluorescence | AID 602329 | Q92698 | hit rate 0.14% among 360,000;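 active means mean normalized replicate activity at least 40 and at least half of replicates scoring 40 or more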;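 further: 0% = median of neutral control wells and 100% = median of positive control wells; inhibitors cause a drop in the FAM fluorescence signal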
# RAD52 anneal inh: inhibitors of human RAD52 DNA annealing | recombinant RAD52 DNA annealing, FRET fluorescence | inhibition, % at 18.7 µM | hit rate 0.46% among 360,000;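 active means every replicate showing at least 50% inhibition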
# Target sequence (P43351 whole entry, looked up): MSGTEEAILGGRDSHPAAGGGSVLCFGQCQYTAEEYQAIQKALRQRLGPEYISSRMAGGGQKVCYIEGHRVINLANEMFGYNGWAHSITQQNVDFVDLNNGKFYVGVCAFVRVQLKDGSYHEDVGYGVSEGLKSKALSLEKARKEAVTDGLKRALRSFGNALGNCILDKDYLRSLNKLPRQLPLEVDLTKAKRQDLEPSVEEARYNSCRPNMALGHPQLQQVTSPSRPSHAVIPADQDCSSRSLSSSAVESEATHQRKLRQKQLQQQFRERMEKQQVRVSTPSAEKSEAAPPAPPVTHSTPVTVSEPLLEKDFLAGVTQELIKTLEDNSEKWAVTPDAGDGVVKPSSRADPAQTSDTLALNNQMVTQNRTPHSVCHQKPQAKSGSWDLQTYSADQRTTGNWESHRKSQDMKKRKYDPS
# DNA FID counter: fluorescent intercalator displacement, NS3 helicase counter-screen. DNA fluorescent intercalator displacement, fluorescence. inhibition, % at 7.9 µM. hit rate 0.17% among 290,000; in the data active means inhibition above about 37%;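 further: 0% = vehicle and 100% = reference compound; higher means more ethidium bromide displaced from hairpin DNA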
# Glyco luc inh: N-linked glycosylation inhibition; D54 ERlucT glycosylation luciferase reporter, 24 h; percent of 100 nM tunicamycin response; reporter increase, % at 12.5 µM; hit rate 0.23% among 360,000;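 active means mean luciferase reporter signal, scaled so untreated is 0 and the glycosylation-blocking control 100, at or above a set limit in every replicate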;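 further: luciferase carries N-glycosylation sites so blocking glycosylation raises the light; 0% = median of neutral control wells and 100% = median of 100 nM tunicamycin wells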
# miR122 inh: inhibitors of miR-122 in Huh7 cells; Huh7 miR-122 Renilla luciferase sensor, 48 h; neutral wells = 0, positive control = 100; activation (reporter increase), % at 12.5 µM; AID 602342; hit rate 0.3% among 340,000;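 active means mean replicate activation score at least 90 and every replicate individually at or above 90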;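 further: higher luciferase means less miR-122 activity so hits act as miR-122 inhibitors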
# * = called active by the depositor; ? = inconclusive; nt = no result shown; ! = not active in a repeat; [ ] = remark or other dose.
SMILES,CendR NRP1 mod,RAD54 branch,RAD52 anneal inh,DNA FID counter,Glyco luc inh,miR122 inh
CCN(CC)C(=O)Cn1cc(C(=O)C(=O)N2CCN(C)CC2)c2ccccc21,-2,-1,-17,-3,2,-2
Cc1ccc(C(=O)O/N=C/c2c(C(F)(F)F)nn(C)c2Sc2ccc(Cl)cc2)cc1,6,6,nt,-4,0,0
Cc1ccccc1Nc1nc(N)nc(COC(=O)CC2CC3CCC2C3)n1 (configuration not stated),27*,0,nt,-26,4,0
COc1ccc(F)cc1CSc1nnnn1-c1ccc(O)cc1,23*,2,-11,1,-2,-6
O=C(CCC(=O)OCC(=O)c1ccc(-c2ccccc2)cc1)Nc1cccc(Cl)c1,-2,1,nt,-1,1,-11
CCN(CC)CCN(C(=O)c1ccc([N+](=O)[O-])cc1)c1nc2c(OC)cccc2s1,0,nt,8,6,2,nt
COc1ccc(C(=O)/C=C2/C(=O)Nc3ccccc32)cc1OC,39*,0,-8,-8,29*,8
O=S(=O)(NCCC1=CCCCC1)c1ccccc1Cl,-5,-3,-3,nt,-4,?
C[C@H]1CN([C@@H](C)CO)C(=O)c2cccc(NC(=O)c3nc4ccccc4s3)c2O[C@@H]1CN(C)Cc1ccc(C(=O)Nc2ccccc2N)cc1,nt,1,33,nt,nt,-1[16.7 µM]
CO[C@H]1CN(C)C(=O)c2ccc(NS(=O)(=O)CC(F)(F)F)cc2OC[C@H](C)N(C(=O)NC(C)C)C[C@H]1C,nt,nt,nt,nt,nt,4[16.7 µM]
CCOC(=O)Cc1csc(/N=C/c2c(O)n(-c3ccc(C)c(C)c3)c(=O)c3ccccc23)n1,-8,nt,nt,0,71*,nt
COc1cccc(C2(c3cccc(OC)c3)CC2C(=O)Nc2ccccc2Cl)c1 (configuration not stated),-3,18,-20,-22,-4,67
COc1ccc(S(=O)(=O)N2CCCCC2c2cc(C(=O)Nc3ccc(OC)cc3C)no2)cc1 (configuration not stated),45*,0,-4,nt,-5,3
Fc1cc(Cl)ccc1Nc1nc(NCc2ccccc2)nc2ccsc12,26*,-1,-16,nt,-7,-4
Cc1cc(N/N=C/c2ccc(O)c(C)c2O)nc(-c2ccccc2O)n1,0,-14,nt,24,-17,101*
CC(=O)/C=C/c1ccccc1Oc1c(F)c(F)nc(F)c1F,8,3,-11,-13,60*,-2
COc1ccc2c(c1)OC[C@H]1[C@H]2N2C(=O)c3cc(Br)ccc3NC(=O)[C@@]2(C)[C@H]1c1ccccc1,10,3,nt,nt,36*,0
C=C(C)CN(CC)C(=O)COc1ccc(S(=O)(=O)Nc2ccc(OC)cc2)cc1,-7,-16,nt,-30,-2,186*
O=C1CCN(CCc2ccccc2)CCN1[C@H](COc1ccccc1)Cc1ccccc1,1,13,1,-9,-2,5
O=C(CCC(=O)N1CCCc2ccccc21)N1CCN(S(=O)(=O)c2ccccc2)CC1,28*,1,nt,-25,-2,-10
CCOc1ccc(Br)cc1S(=O)(=O)Nc1ccc(Cl)c(S(=O)(=O)N(C)C)c1,-3,1,nt,-12,-1,0
CCOC(=O)c1ccc2[nH]c(C)c(C)c2c1,46*,10,nt,-5,0,nt
C[C@H](CO)N1C[C@H](C)[C@@H](CN(C)Cc2cccc(F)c2)Oc2cc(-c3ccc(F)cc3)ccc2S1(=O)=O,nt,nt,nt,nt,nt,4[16.7 µM]
O=C(c1ccccc1)c1ccc(-c2ccc(O)cc2)cc1,3,7,0,-4,5,92*
C[C@H](CO)N1C[C@H](C)[C@@H](CN(C)C(=O)Nc2ccc3c(c2)OCO3)Oc2ccc(NC(=O)Nc3ccc(F)cc3)cc2CC1=O,nt,-2,23,nt,nt,-4[16.7 µM]
SMILES,CendR NRP1 mod,RAD54 branch,RAD52 anneal inh,DNA FID counter,Glyco luc inh,miR122 inh
O=C(C[C@H]1C[C@H]2c3cc(NC(=O)NC4CCCC4)ccc3O[C@H]2[C@@H](CO)O1)NCCN1CCCCC1,nt,-3,-10,nt,nt,-4[16.7 µM]
Clc1ccc(C2=Nn3c(nnc3-c3n[nH]c4c3CCC4)SC2)cc1Cl,10,0,nt,-27,81*,2
COc1cccc(-c2nc(N3CCN(c4ccccc4)CC3)c3ccccc3n2)c1O,16,-3,nt,1,-2,nt
O=C1O[C@@H](c2ccccc2)[C@@H](c2ccccc2)N2[C@@H](c3ccc(O)cc3)[C@]3(C(=O)Nc4ccc(C#CC5(O)CCCCCC5)cc43)[C@@H](C(=O)N3CCN(c4ncccn4)CC3)[C@H]12,nt,-6,10,nt,nt,nt
Cc1[nH]c2ccc(C(=O)OCCN(C)C)cc2c1C,-8,10,nt,4,-4,-6
O=S(=O)(c1ccccc1)c1cnc2ccccc2c1,26*,11,-11,nt,0,4
O=C(C[C@@H]1CC[C@@H]2[C@H](COC[C@H](O)CN2Cc2nccs2)O1)NCc1ccccc1Cl,nt,-12,-16,nt,nt,-4[16.7 µM]
COc1ccc(NC(=O)Nc2ccc(Br)cn2)cc1OC,47*,-15,7,-7,2,3
COc1ccccc1NC(=O)N1CCCCN2[C@@H](CO)[C@H](c3ccc(-c4ccccc4)cc3)[C@@H]2C1,nt,0,67*,nt,nt,6[16.7 µM]
Cc1cccc(Oc2sc(C(=O)c3ccccc3)c(N)c2C#N)c1,31*,0,nt,-6,-3,-11
COc1ccc(NC(=O)CNC(=O)c2cccs2)cc1Cl,-9,2,-12,0,1,-6
Cc1cccc(-c2nnc(-c3cccc4ccccc34)o2)c1,10,12,-6,nt,-4,146*
CC(C)NC(=O)Nc1ccc2c(c1)C(=O)N(C)[C@@H]1CC[C@H](CC(=O)Nc3ccccc3)O[C@H]1CO2,nt,-8,2,nt,nt,1[16.7 µM]
COc1ccc(S(=O)(=O)N(C)C[C@H]2OCCCC[C@H](C)Oc3ccc(NS(=O)(=O)c4cccs4)cc3C(=O)N([C@@H](C)CO)C[C@H]2C)cc1,nt,3,-55,nt,nt,5[16.7 µM]
COc1ccccc1/C=C1\SC(=S)N(CCC(=O)Nc2ccc(C(=O)O)c(O)c2)C1=O,-43,nt,-12,38*,3,nt
O=C(C1CCC1)N1CC2(C1)[C@H](c1ccccc1)[C@H](CO)N2C(=O)c1cccnc1,nt,nt,2,nt,nt,nt
NC(N)=N/N=C(\N=Nc1ccccc1)c1cccc2cccnc12,-10,nt,15,nt,6,4
COc1cccc(NC(=O)CN(C)C(=O)C(CCSC)NC(=O)c2ccco2)c1 (configuration not stated),18*,6,-3,nt,0,3
CC(=O)Nc1ccc(C(=O)N2CCCCC2c2cc(C(=O)Nc3ccccc3Cl)no2)cc1 (configuration not stated),24*,2,-10,nt,-2,-4
Cc1cc(S(=O)(=O)NCC(c2ccccc2)c2ccccc2)ccc1-n1cnnn1,15,-2,nt,-15,-1,125*
